Common to all, as to test: Confirmatory Screen for Target Class Profiling of Small Molecule Inhibitors of Methyltransferases (AID 1745852); as to activity change, negative = inhibition: % is scaled to controls: 0 for no effect and ±100 for the full control effect
The target of assay [1] is Catechol O-methyltransferase (Homo sapiens) (UniProt P21964). Conditions: MTase-Glo luminescence, SAH detection, recombinant enzyme; measured here: COMT max response; stronger effect = lower value.
The target in assay [2] is Guanidinoacetate N-methyltransferase (Homo sapiens) (UniProt Q14353). Conditions: MTase-Glo luminescence, SAH detection, recombinant enzyme; activity change, negative = inhibition: at 57.3 µM (top of the series) unless noted; series mostly up to 57.3 µM.
For assay [3], the target named is Nicotinamide N-methyltransferase (Homo sapiens) (UniProt P40261). Conditions: MTase-Glo luminescence, SAH detection, recombinant enzyme; measured here: NNMT max response; stronger effect = lower value.
Assay [4] addresses Phenylethanolamine N-methyltransferase (Homo sapiens) (UniProt P11086). As to conditions: MTase-Glo luminescence, SAH detection, recombinant enzyme; measured here: PNMT max response; stronger effect = lower value.

Activity calls are given as the source filed them. Calls follow the shape of the full dose curve.

Nine compounds from PubChem BioAssay (NCATS) can be followed below.
Potency is read from the fitted curve at half-maximal effect.

Nicotinamide N-methyltransferase (Homo sapiens), sequence (P40261 whole entry, looked up): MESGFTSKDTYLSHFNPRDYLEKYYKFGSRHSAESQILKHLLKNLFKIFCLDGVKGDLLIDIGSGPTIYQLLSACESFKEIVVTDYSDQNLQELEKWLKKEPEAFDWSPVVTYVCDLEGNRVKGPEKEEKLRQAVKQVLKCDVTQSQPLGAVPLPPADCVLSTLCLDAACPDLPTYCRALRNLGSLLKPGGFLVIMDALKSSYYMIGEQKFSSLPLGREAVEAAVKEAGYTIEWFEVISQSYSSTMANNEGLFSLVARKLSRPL
Catechol O-methyltransferase (Homo sapiens), sequence (P21964 whole entry, looked up): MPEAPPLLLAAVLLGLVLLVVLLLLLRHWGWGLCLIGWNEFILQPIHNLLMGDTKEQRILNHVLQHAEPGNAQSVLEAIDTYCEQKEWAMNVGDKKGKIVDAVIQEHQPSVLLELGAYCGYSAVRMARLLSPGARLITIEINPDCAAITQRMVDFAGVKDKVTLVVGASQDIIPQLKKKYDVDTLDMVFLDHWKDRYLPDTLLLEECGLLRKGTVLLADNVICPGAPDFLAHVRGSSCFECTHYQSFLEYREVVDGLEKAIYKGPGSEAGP
Phenylethanolamine N-methyltransferase (Homo sapiens), sequence (P11086 whole entry, looked up): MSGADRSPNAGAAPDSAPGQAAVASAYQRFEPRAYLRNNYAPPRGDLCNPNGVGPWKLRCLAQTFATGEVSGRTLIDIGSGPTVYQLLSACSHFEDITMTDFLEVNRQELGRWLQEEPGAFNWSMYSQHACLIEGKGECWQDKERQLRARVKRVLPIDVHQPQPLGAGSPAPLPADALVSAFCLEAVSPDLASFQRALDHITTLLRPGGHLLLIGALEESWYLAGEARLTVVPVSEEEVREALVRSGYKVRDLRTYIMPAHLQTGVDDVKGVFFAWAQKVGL

Regarding `O=C(O)c1ccc2c(c1)C1C=CCC1C(c1ccc(Cl)cc1)N2` (stereo unspecified), the activity is -24.7% in assay [1], -22.4% in assay [3] and -23.3% in assay [4]. In assay [2], the Potency was 42.9 µM (active).
Take `COc1ccc(-c2[nH]nc3ncc(C(=O)N4CCC(c5ccccc5)CC4)nc23)c(C)c1`: the activity in assay [1] is -39.6%; in assay [3], -23.9%; in assay [4], -53.6%. The activity change, negative = inhibition in assay [2] is -20.4% [at 85.7 µM].
For `CCN1CCN(c2nc3c(S(=O)(=O)c4ccc(Br)cc4)nnn3c3ccccc23)CC1` the same measures were 1.75%, -1.61%, -3.25% and 2.08%.
On to `CCN(CC)CCCNC(=O)CCCc1nnc2n3nc(-c4ccccc4)nc3c3ccccc3n12`, for which the activity is -3.39% in assay [1], -0.543% in assay [3] and -1.05% in assay [4]. In assay [2], the activity change, negative = inhibition came to 0%.
Taken in the same sequence, the figures for `COc1cccc(NC(=O)Cn2c(=O)oc3cc(S(=O)(=O)N4CCCCC4C)ccc32)c1` (stereo unspecified) were 0.845%, -2.27%, -70.8% and -1.86%.
`O=C(NCc1cccc(Cl)c1)c1sc(=S)n2c1[nH]c(=O)c1cc3c(cc12)OCO3`: the activity is -21.3% in assay [1], -63.2% in assay [3] and -39.9% in assay [4]. In addition, the Potency in assay [2] is 27.1 µM (active).
As to `COc1ccc(CN2C[C@@H](CO)[C@H](c3ccncc3)C2)c(OC)c1`, the activity in assay [1] was 7.35%; in assay [3], -21.3%; in assay [4], 8.2%. For the same compound, in assay [2], the activity change, negative = inhibition is 7.27%.
Consider `Cn1c(=O)n(C)c2cc(S(=O)(=O)Nc3cc4c(cc3NCc3ccccc3)n(C)c(=O)n4C)ccc21`, for which the values for the activity in assay [1], in assay [3] and in assay [4] were -26%, -35.1% and -25.2%, respectively. For the same compound, in assay [2], the Potency was 21.5 µM (active).
In the case of `O=C(NCCc1ccccc1)N1CCn2cccc2C1Cc1ccccc1` (stereo unspecified), the values for the activity in assay [1], in assay [3] and in assay [4] were 0.987%, -8.34% and -0.866%, respectively. Also, in assay [2], the Potency entry is “inactive”.
